From PubChem BioAssay AID1918 (Vanderbilt High Throughput Screening Facility, 2009) come the findings set out here.

Out of some 130,000 compounds screened, about 2,500 (1.9%) were called active. Only a selection was taken, and actives are over-represented in it overall. A number with no mark means an inactive call.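 How the source made its calls: active means signal ratio slope over the read window, or its plate-corrected B-score, at least 3 SD from the plate mean, either direction; inactive means the rest.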

For this assay, the target named is ATP-sensitive inward rectifier potassium channel 1 (Homo sapiens) (UniProt P48048). As to the kind of experiment: Kir1.1 channel activity modulation, library screen – cell-based, thallium flux, MLSMR library, primary screen (AID 1918).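 Further: B-score of the F/F0 ratio slope over 7 to 12 s after thallium.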 The conditions noted are these: Tet-inducible ROMK, thallium flux fluorescence; at 10 µM; actives lie on both sides.
Chain of ATP-sensitive inward rectifier potassium channel 1 (Homo sapiens) (P48048 whole entry, looked up): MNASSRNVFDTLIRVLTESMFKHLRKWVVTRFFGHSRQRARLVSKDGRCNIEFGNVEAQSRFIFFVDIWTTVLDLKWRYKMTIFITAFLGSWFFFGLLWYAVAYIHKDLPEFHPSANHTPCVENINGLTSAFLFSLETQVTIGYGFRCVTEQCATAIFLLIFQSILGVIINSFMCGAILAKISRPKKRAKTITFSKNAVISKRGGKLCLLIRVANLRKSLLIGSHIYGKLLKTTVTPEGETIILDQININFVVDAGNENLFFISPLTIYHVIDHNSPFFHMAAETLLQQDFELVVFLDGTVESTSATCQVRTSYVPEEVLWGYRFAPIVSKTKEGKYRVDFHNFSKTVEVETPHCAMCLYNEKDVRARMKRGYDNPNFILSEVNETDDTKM
Consider `O=C(/C=C/c1ccc(N2CCOCC2)cc1)c1ccccc1`, for which the B-score is -3.77 (active).
The result for `COc1ccc(CCNC(=O)CC2SC(=Nc3cc(C)cc(C)c3)NC2=O)cc1OC` (stereo unspecified) reads -0.14; that for `Cc1nc(-c2ccccc2)sc1C(=O)/C=C/N(C)C`, 0.143.
The result for `COC(=O)c1c(C)oc(C)c1S(=O)(=O)NCc1ccc(Cl)cc1` reads -0.884; that for `Cc1ccc(C(=O)N2CCN(S(=O)(=O)N3CCOCC3)CC2)cc1`, -0.0164.
With `Cc1cccc(N(CC(O)CN(C)C)S(=O)(=O)c2ccccc2)c1` (stereo unspecified) the figure was 0.476; with `O=C(c1ccc2c(c1)C(=O)N(c1ccc(Cl)cc1)C2=O)N1CCN(c2ccccn2)CC1`, 0.202; with `O=C(CCl)N(Cc1cccc([N+](=O)[O-])c1)c1cccc(Cl)c1`, -3.06 (active).
Take `O=C(O)c1ccc(NC(=O)c2cccs2)cc1`: the B-score was -0.729.
With `C=CCc1ccc(OCC(O)CN2CCN(Cc3ccccc3)CC2)c(OC)c1` (stereo unspecified) the figure was -1.83; with `CCOC(=O)Cc1csc(NC(=O)CSc2ccc(Br)cc2)n1`, -2.72 (active); with `CN(C)/C=C(/C(=O)c1ccccc1)S(=O)(=O)c1ccc(Cl)cc1`, -0.0973.
The result for `CS(=O)(=O)N(CC(=O)N/N=C/c1ccccn1)c1ccc(Oc2ccccc2)cc1` reads -0.000176; that for `CCOC(=O)Cn1c(N)c(C(=O)OC)sc1=S`, -0.216.
As to `Cc1noc(C)c1C(=O)OCC(=O)/C=C1\N(C)c2ccccc2C1(C)C`, the B-score is -0.053.
With `O=c1[nH]c(CSc2ccccc2)nc2c1oc1ccccc12` the figure was 0.176; with `Cc1ccc2nc3n(c(=O)c2c1)CCC3`, 0.127.
With `Cc1cccc(OP(=O)(Nc2c(C)n(C)n(-c3ccccc3)c2=O)Oc2cccc(C)c2)c1` the figure was -0.868; with `Cc1ccc(-n2[nH]c(C)c(/C=N/N3C(=O)c4cccc5cccc(c45)C3=O)c2=O)cc1`, 3.89 (active); with `O=c1[nH]n2c(-c3ccccc3)nc(O)c2c2ccccc12`, 2.45.
With `COc1ccc(C)cc1NC(=O)c1[nH]c(C)c(C(C)=O)c1C` the figure was -0.381.
With `CCOC(=O)N1CCN(C(=O)c2ccccc2N(Cc2ccccc2)S(=O)(=O)c2ccc(OC)cc2)CC1`, the B-score is 2.44.
The result for `CC(C)CCN1CCN(C/C=C/c2ccco2)CC1CCO` (stereo unspecified) reads 0.0943.
With `COc1ccc2c(c1)CCC/C2=N\OC(=O)c1ccccc1F` the figure was -0.245.
The result for `Cc1ccc(S(=O)(=O)C2(S(=O)(=O)c3ccc(C)cc3)CCCC2)cc1` reads 3.4 (active).
`CCC(C)NC(=O)Cn1nc(C(F)(F)F)c2c1CCC2` (stereo unspecified): the B-score was -0.0332.
The result for `CSc1cccc(NC(=S)N(Cc2ccccc2)Cc2ccccn2)c1` reads -1.37 (active); that for `Cc1cccc2cc(C#N)c(N3CCCC3)nc12`, -0.0822.
With `Cc1nc(NCCN)c(C#N)c2c1COC(C)(C)C2` the figure was 0.0226; with `CS(=O)(=O)c1ccc2c(c1)SC1=NC(=O)/C(=C/c3ccco3)C(=N)N12`, 0.317; with `Cc1ccc(S(=O)(=O)Nc2nc(N)n(-c3ccccc3)n2)cc1`, 0.00772.
